Experimental data: PubChem BioAssay (NCATS)
Inconclusive results are not listed. Activity calls are given as the source filed them. Unless noted, calls come from the whole dose curve; as a rule, active = well fitted curve in the direction sought with a large enough effect; inconclusive = small, poorly fitted or top-dose-only effect, or another doubt; inactive = no such curve, though single readings can be large; an effect the other way counts as inactive or inconclusive.

Legend:
[1] = molecular target: ATP-dependent 6-phosphofructokinase (Trypanosoma brucei brucei) (UniProt O15648); assay: qHTS Assay to Find Inhibitors of T. brucei phosphofructokinase: hit validation (AID 492961);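 note: luminescence reports ADP formed as PFK phosphorylates fructose-6-phosphate with ATP; % is set by controls: 0 for no effect and ±100 for the full control effect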
Procedure, shortened: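 PFK 1.25 nM, F6P 0.5 mM, ATP 0.1 mM, MgCl2 5 mM, 0.1 M TEA pH 8.0, Tween20 0.01%, BSA 0.1%; 45 min RT. ADP-Glo two-step detection, luminescence. qHTS titration; curve fitting with curve-class categorization.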

[2] = molecular target: Luciferin 4-monooxygenase (Photinus pyralis) (UniProt P08659); assay: Biochemical firefly luciferase enzyme assay for NPC (AID 624030);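 note: purified P. pyralis luciferase at 10 nM with luciferin and ATP substrate; 0% = DMSO and -100% = full luciferase inhibition by PTC124 control; nearly all actives have a fitted effect of over 70% in size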
Procedure, shortened: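 Counter-screen for direct inhibition of the luciferase enzyme by approved-drug library compounds, run at 10 nM enzyme in 50 mM Tris acetate (final). Luminescence was read within 5 min of enzyme-buffer addition and normalized to PTC124 versus DMSO (0%).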

[3] = S16 Schwann cell PMP22 intronic element beta-lactamase assay (AID 624044; calls by dose curve;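 note: 0% = DMSO and -100% = potassium clavulanate positive control; nearly all actives have a fitted effect of over 15% in size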); conditions: S16 rat Schwann cells, PMP22 element beta-lactamase FRET, 24 h; ratio activity, negative = inhibition: at 38.3 µM (top of the series)
Procedure, shortened: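 Rat S16 Schwann cells with beta-Lac driven by a PMP22 intronic element, compound-treated 24 h at 37 °C. LiveBLAzer FRET B/G read: 460 nm normalized to potassium clavulanate vs DMSO; 535 nm FRET as viability; concentration-effect curves classified.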

[4] = qHTS profiling for inhibitors of Plasmodium falciparum proliferation (AID 504749);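 note: 0% = DMSO vehicle and full inhibition = artemisinin control; nearly all actives have a fitted effect of over 60% in size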; conditions: P. falciparum in erythrocytes, SYBR Green DNA, 72 h, at 28.7 µM (top of the series)
Procedure, shortened: (§1)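 P. falciparum-infected erythrocytes (0.3% parasitemia, 2.5% hematocrit final) were exposed to compounds for 72 h at 37 C in 5% CO2, then lysed with SYBR Green buffer overnight at room temperature; parasite DNA fluorescence was normalized to artemisinin and DMSO controls.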

[5] = system: CP185; assay: as above; conditions: P. falciparum in erythrocytes, SYBR Green DNA, 72 h; series mostly up to 28.7 µM
Procedure, shortened: as §1

[6] = system: CP192; assay: as above; conditions: P. falciparum in erythrocytes, SYBR Green DNA, 72 h; series mostly up to 28.7 µM
Procedure, shortened: as §1

[7] = system: CP211; assay: as above; conditions: P. falciparum in erythrocytes, SYBR Green DNA, 72 h; series mostly up to 28.7 µM
Procedure, shortened: as §1

[8] = system: CP238; assay: as above; conditions: P. falciparum in erythrocytes, SYBR Green DNA, 72 h; series mostly up to 28.7 µM
Procedure, shortened: as §1

[9] = system: CP262; assay: as above; conditions: P. falciparum in erythrocytes, SYBR Green DNA, 72 h; series mostly up to 28.7 µM
Procedure, shortened: as §1

[10] = system: CP269; assay: as above; conditions: P. falciparum in erythrocytes, SYBR Green DNA, 72 h; series mostly up to 28.7 µM
Procedure, shortened: as §1

[11] = system: CP286; assay: as above; conditions: P. falciparum in erythrocytes, SYBR Green DNA, 72 h; series mostly up to 28.7 µM
Procedure, shortened: as §1

[12] = system: CP305; assay: as above; conditions: P. falciparum in erythrocytes, SYBR Green DNA, 72 h; series mostly up to 28.7 µM
Procedure, shortened: as §1

[13] = system: CP315; assay: as above; conditions: P. falciparum in erythrocytes, SYBR Green DNA, 72 h; series mostly up to 28.7 µM
Procedure, shortened: as §1

[14] = system: CP325; assay: as above; conditions: P. falciparum in erythrocytes, SYBR Green DNA, 72 h; series mostly up to 28.7 µM
Procedure, shortened: as §1

[15] = system: Dd2; assay: as above; conditions: P. falciparum in erythrocytes, SYBR Green DNA, 72 h; series mostly up to 28.7 µM
Procedure, shortened: as §1

[16] = system: FAB9; assay: as above; conditions: P. falciparum in erythrocytes, SYBR Green DNA, 72 h; series mostly up to 28.7 µM
Procedure, shortened: as §1

[17] = system: HB3; assay: as above; conditions: P. falciparum in erythrocytes, SYBR Green DNA, 72 h; series mostly up to 28.7 µM
Procedure, shortened: as §1

[18] = system: JCK; assay: as above; conditions: P. falciparum in erythrocytes, SYBR Green DNA, 72 h; series mostly up to 28.7 µM
Procedure, shortened: as §1

[19] = system: N140; assay: as above; conditions: P. falciparum in erythrocytes, SYBR Green DNA, 72 h; series mostly up to 28.7 µM
Procedure, shortened: as §1

[20] = system: PC49; assay: as above; conditions: P. falciparum in erythrocytes, SYBR Green DNA, 72 h; series mostly up to 28.7 µM
Procedure, shortened: as §1

Sequence of ATP-dependent 6-phosphofructokinase (Trypanosoma brucei brucei) (O15648 whole entry, looked up): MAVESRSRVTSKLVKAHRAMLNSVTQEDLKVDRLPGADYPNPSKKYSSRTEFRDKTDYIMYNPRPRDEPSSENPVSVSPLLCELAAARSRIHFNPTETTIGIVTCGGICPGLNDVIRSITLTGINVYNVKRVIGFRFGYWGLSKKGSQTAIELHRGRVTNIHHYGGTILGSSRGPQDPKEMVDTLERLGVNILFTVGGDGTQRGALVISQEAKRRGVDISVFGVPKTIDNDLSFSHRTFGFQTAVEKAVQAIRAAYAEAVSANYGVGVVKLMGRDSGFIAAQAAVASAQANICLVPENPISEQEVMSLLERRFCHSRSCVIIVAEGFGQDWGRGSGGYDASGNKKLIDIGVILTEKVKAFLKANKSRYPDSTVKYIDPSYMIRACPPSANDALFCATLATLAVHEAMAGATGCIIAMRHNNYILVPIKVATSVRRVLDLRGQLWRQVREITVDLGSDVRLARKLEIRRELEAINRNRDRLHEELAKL
Sequence of Luciferin 4-monooxygenase (Photinus pyralis) (P08659 whole entry, looked up): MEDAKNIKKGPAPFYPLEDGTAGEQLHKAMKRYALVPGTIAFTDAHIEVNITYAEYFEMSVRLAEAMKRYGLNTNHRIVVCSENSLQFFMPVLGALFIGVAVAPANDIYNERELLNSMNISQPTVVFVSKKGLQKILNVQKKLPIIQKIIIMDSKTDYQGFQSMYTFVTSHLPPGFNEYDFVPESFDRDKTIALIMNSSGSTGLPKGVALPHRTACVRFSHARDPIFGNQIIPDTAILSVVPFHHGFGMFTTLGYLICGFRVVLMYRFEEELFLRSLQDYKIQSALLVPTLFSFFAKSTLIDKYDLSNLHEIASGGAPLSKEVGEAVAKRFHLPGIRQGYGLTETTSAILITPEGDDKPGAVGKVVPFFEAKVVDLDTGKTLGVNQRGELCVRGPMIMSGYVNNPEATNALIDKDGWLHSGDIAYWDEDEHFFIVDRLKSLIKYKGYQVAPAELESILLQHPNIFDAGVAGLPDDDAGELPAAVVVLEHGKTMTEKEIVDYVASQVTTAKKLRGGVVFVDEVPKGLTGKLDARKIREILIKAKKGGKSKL

CC(=O)O[C@]1(C(C)=O)CCC2C3CCC4=CC(=O)CCC4(C)C3(F)C(O)CC21C (some centres undefined)
inactive: Potency [1] | Potency [2] | Potency [3] | activity, negative = inhibition ([4]; parasite line A) 7.47% | activity, negative = inhibition ([4]; parasite line B) -19% | Potency [5] | Potency [6] | Potency [7] | Potency [8] | Potency [9] | Potency [10] | Potency [11] | Potency [12] | Potency [13] | Potency [14] | Potency [15] | Potency [16] | Potency [17] | Potency [18] | Potency [19] | Potency [20]

O=C(O)C(O)c1ccccc1 (centres undefined)
inactive: Potency [1] | Potency [2] | Potency [3] | activity, negative = inhibition ([4]; parasite line A) 2.53% | activity, negative = inhibition ([4]; parasite line B) 10.7% | Potency [5] | Potency [6] | Potency [7] | Potency [8] | Potency [9] | Potency [10] | Potency [11] | Potency [12] | Potency [13] | Potency [14] | Potency [15] | Potency [16] | Potency [17] | Potency [18] | Potency [19] | Potency [20]

OC[C@@H](O)C(O[C@@H]1O[C@@H](CO)[C@H](O)[C@H](O)[C@H]1O)[C@H](O)[C@@H](O)CO (some centres undefined)
inactive: Potency [1] | Potency [2] | Potency [3] | activity, negative = inhibition ([4]; parasite line A) 12% | activity, negative = inhibition ([4]; parasite line B) 4.36% | Potency [5] | Potency [6] | Potency [7] | Potency [8] | Potency [9] | Potency [10] | Potency [11] | Potency [12] | Potency [13] | Potency [14] | Potency [15] | Potency [16] | Potency [17] | Potency [18] | Potency [19] | Potency [20]

C[C@@H](O)[C@@H]1C(=O)N2C(C(=O)O)=C([C@H]3CCCO3)S[C@H]12
inactive: Potency [1] | Potency [2] | Potency [3] | activity, negative = inhibition ([4]; parasite line A) -3.21% | activity, negative = inhibition ([4]; parasite line B) 2.27% | Potency [5] | Potency [6] | Potency [7] | Potency [8] | Potency [9] | Potency [10] | Potency [11] | Potency [12] | Potency [13] | Potency [14] | Potency [15] | Potency [16] | Potency [17] | Potency [18] | Potency [19] | Potency [20]

NC(CSSCC(N)C(=O)O)C(=O)O (centres undefined)
inactive: Potency [1] | Potency [2] | Potency [3] | activity, negative = inhibition ([4]; parasite line A) 5.04% | activity, negative = inhibition ([4]; parasite line B) 19% | Potency [5] | Potency [7] | Potency [8] | Potency [9] | Potency [10] | Potency [11] | Potency [12] | Potency [13] | Potency [14] | Potency [15] | Potency [16] | Potency [17] | Potency [18] | Potency [19] | Potency [20]
